This passage reports composite z-score and z-score results from PubChem BioAssay.

The source made the active and inactive calls. Unless noted, how the calls were made is not given here.

Assay [1] relates to Wnt5a (protein binding on small-molecule microarray). In words: small molecules binding Wnt5a protein – biophysical, small-molecule microarray, 635/667 nm fluorescence, primary screen (AID 1142).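 Further: fluorescence read at 667 nm with signal to noise per printed feature.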 Conditions: 635 nm fluorescence, higher = more signal.
The nature of assay [2]: ATP-based viability of Huh7 replicon cells – cell-based, CellTiter-Glo luminescence, basal, 48 h, cytotoxicity control for HCV replication inhibitor project, primary screen (AID 1143).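 Further: Huh7 hepatoma cells carrying a hepatitis C replication reporter with no stimulus; test concentration not given here.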 Conditions: higher = more signal, called active from +8 up or from −8 down. (In general: A replicon is a self-replicating genome or part of one, used to study replication in cells.)
The nature of assay [3]: Pseudomonas biofilm growth suppression – PAO1 strain, BacTiter-Glo luminescence, LB-PBS, primary screen (AID 1144). The settings on record: P. aeruginosa PAO1 biofilm, 12 h, higher = more signal.
Assay [4] in a line: basal CRE-LacZ reporter activity in PC12 – cell-based, unstimulated, primary screen (AID 1145). Conditions: no forskolin, luminescence, 4.5 h, higher = more signal, called active from +8 up or from −8 down.
The nature of assay [5]: forskolin-driven CRE-LacZ activity in PC12 – cell-based, CRE-LacZ reporter, forskolin-stimulated, primary screen (AID 1146).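 Further: PC12 cells with 6xCRE LacZ reporter stimulated by forskolin 10 µM; beta-galactosidase reporter signal reflecting CREB driven transcription.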 The settings on record: luminescence, 4.5 h, higher = more signal, called active from +8 up or from −8 down.
The target of assay [6] is Streptavidin (Streptomyces avidinii) (UniProt P22629). As to the kind of experiment: compounds binding control protein streptavidin – biophysical, small-molecule microarray, 635/667 nm fluorescence, artefact control for SMM compound annotation, primary screen (AID 1147).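 Further: signal reflects streptavidin binding to arrayed compounds as a control protein.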 The settings on record: higher = more signal.
Streptavidin (Streptomyces avidinii), sequence (P22629 whole entry, looked up): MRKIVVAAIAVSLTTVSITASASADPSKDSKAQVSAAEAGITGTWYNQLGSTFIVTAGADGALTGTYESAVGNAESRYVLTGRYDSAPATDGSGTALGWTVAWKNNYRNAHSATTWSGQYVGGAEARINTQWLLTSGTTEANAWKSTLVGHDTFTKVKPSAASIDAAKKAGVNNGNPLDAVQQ
Assay [7] can be described thus: probe aInhba binding on compound microarray – biochemical, small-molecule microarray, 635/667 nm fluorescence, primary screen (AID 1148).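 Further: score merges 667nm spot fluorescence with signal-to-noise for antibody binding to printed compounds.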 Conditions: higher = more signal.
The target in assay [8] is Torsin-1A (Homo sapiens) (UniProt O14656). In words: TOR1A wild-type binding on microarray – cell lysate, small-molecule microarray, lysate, 635/667 nm, primary screen (AID 1149). Conditions: COS7 hTOR1A-WT lysate, 635 nm fluorescence, higher = more signal.
Torsin-1A (Homo sapiens), sequence (O14656 whole entry, looked up): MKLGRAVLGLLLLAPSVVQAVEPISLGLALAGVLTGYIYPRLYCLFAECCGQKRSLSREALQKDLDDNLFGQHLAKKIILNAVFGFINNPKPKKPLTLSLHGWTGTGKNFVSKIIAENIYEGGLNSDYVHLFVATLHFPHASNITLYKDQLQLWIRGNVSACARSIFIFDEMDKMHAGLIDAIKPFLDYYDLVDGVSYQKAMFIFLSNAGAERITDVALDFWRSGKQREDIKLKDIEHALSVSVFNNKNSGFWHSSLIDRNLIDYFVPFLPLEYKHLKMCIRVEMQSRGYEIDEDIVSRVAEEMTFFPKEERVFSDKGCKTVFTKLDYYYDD
For assay [9] the target is unchanged. In words: torsin A mutant lysate binding on microarrays – cell lysate, small-molecule microarray, COS7 lysate, 635/667 nm fluorescence, primary screen (AID 1150).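 Further: score pools 667 nm emission and signal to noise measuring lysate protein binding.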 Conditions: COS7 hTOR1A mutant lysate, 635 nm fluorescence, higher = more signal.
The subject of assay [10] is Sonic hedgehog protein (Shh). In words: Sonic hedgehog microarray binding compounds – biochemical, small-molecule microarray, 635/667 nm fluorescence, primary screen (AID 1151).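 Further: Shh protein binding to compounds spotted on small-molecule microarray slides; score combines spot fluorescence intensity with signal-to-noise across triplicate slides.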 The settings on record: 635 nm fluorescence, higher = more signal.

Turning to `C=C(CCCC)/C(=C/C[C@H](OC(C)=O)c1ccc(OCCO)cc1)c1cnc2ccccc2c1`, the composite z-score in assay [1] was 0.0824; in assay [6], 0.535; in assay [7], -0.0087; in the assay with Torsin-1A (Homo sapiens) [8] it was 1.27; with Torsin-1A (Homo sapiens) [9] it was 0.671; in assay [10], 1.8. Also, the z-score in [2] was -1.76 (inactive); in assay [3], -0.829 (inactive); in assay [4] it was 2.59 (inactive); in [5], 1.08 (inactive).
With `O=C1[C@H]2C=C(Br)[C@H](C[C@@H]2OCCCCCCO)[C@@]12CO2`, the composite z-score is 0.255 in assay [1]; -0.29 in assay [6]; -0.024 in assay [7]; 0.36 with Torsin-1A (Homo sapiens) [8]; 0.12 with Torsin-1A (Homo sapiens) [9]; 0.129 in assay [10]. Further, the z-score is 0.993 (inactive) in assay [2], 0.41 (inactive) in [3], 0.577 (inactive) in assay [4] and 1.71 (inactive) in [5].
Turning to `COC(=O)[C@@]1(Cc2ccc(OC)cc2)[C@H]2c3cc(C(=O)N4CCCC4)n(CCc4ccc(O)c(O)c4)c3C[C@H]2CN1C(=O)c1ccccc1`, the composite z-score in assay [1] is -0.0111; in assay [6] it was 0.27; in [7] it was 0.147; in the assay with Torsin-1A (Homo sapiens) [8] it was -0.252; with Torsin-1A (Homo sapiens) [9] it was 0.641; in assay [10], -0.349. Moreover, the z-score in [2] is -1.27 (inactive); in assay [3], -0.128 (inactive); in [4], 1.54 (inactive); in [5], 0.706 (inactive).
As for `C=C[C@H](C)[C@@H](OC(=O)Nc1ccc(SC)cc1)c1ccc(O)c2ccccc12`, the composite z-score was 0.64 in assay [1]; 1.26 in assay [6]; -0.0375 in assay [7]; 0.163 with Torsin-1A (Homo sapiens) [8]; 0.165 in the assay with Torsin-1A (Homo sapiens) [9]; 1.76 in assay [10]. In addition, the z-score in assay [2] was -1.08 (inactive); in assay [3] it was -0.492 (inactive); in assay [4], -0.505 (inactive); in [5] it was 1.69 (inactive).
With `O=C1OCCC/C=C\[C@H]2OC34C=CCN(c5ccc6ccccc6c5)C(=O)[C@H]3N(CCCCCO)C(=O)[C@@H]4C12` (stereo not given in full), the composite z-score in [1] is -0.591; in [6], -0.773; in assay [7], -0.209; with Torsin-1A (Homo sapiens) [8], -2.04; with Torsin-1A (Homo sapiens) [9], -1.51; in assay [10], -0.0295. In addition, the z-score was 0.123 (inactive) in [2], 2.33 (inactive) in assay [3], 0.601 (inactive) in assay [4] and 0.106 (inactive) in [5].
With `C=CCC(OC(C)=O)[C@@H]1[C@@H](N(Cc2ccc(-c3cccc(C(F)(F)F)c3)o2)C(=O)Cc2ccc(OC)cc2)c2cc(OCCCO)ccc2N1C(=O)c1ccc2ccccc2c1` (stereo not given in full), the composite z-score was -0.301 in assay [1]; -0.445 in assay [6]; -0.128 in assay [7]; -2.27 in the assay with Torsin-1A (Homo sapiens) [8]; 0.168 with Torsin-1A (Homo sapiens) [9]; 0.804 in assay [10]. Further, the z-score in assay [2] is -1.54 (inactive); in assay [3] it was -1 (inactive); in [4], -0.0247 (inactive); in assay [5] it was 1.52 (inactive).
As for `CCCCCCc1nc(-c2ccc(-c3ccc(Cl)c(Cl)c3)o2)c(C)c2c1[Si](C(C)C)(C(C)C)OC2`, the composite z-score in assay [1] was -0.412; in assay [6], 0.0199; in assay [7], -0.0933; with Torsin-1A (Homo sapiens) [8] it was -0.782; in the assay with Torsin-1A (Homo sapiens) [9] it was 0.0515; in [10], 0.14. Further, the z-score in assay [2] was -5.66 (inactive); in [3], -1.17 (inactive); in assay [4], 0.236 (inactive); in [5] it was 0.246 (inactive).
As to `COCCOC(=O)N1C(=O)[C@@]2(c3cc(C#CC4(O)CCCCCC4)ccc31)[C@H](C(=O)Nc1nc3ccccc3s1)[C@H]1C(=O)O[C@H](c3ccccc3)[C@H](c3ccccc3)N1[C@@H]2c1ccccc1OCCO`, the composite z-score in [1] is 0.82; in assay [6] it was 0.845; in assay [7], -0.0762; with Torsin-1A (Homo sapiens) [8] it was 0.61; with Torsin-1A (Homo sapiens) [9], 0.144; in assay [10], 0.976. The z-score in [2] is -2.5 (inactive); in assay [3], 0.451 (inactive); in assay [4], 0.212 (inactive); in assay [5], -0.192 (inactive).
For `NC(=O)[C@@H]1[C@H]2C(=O)O[C@H](c3ccccc3)[C@H](c3ccccc3)N2[C@H](c2ccc(O)cc2)[C@@]12C(=O)Nc1ccc(C#CC3=CCCCC3)cc12`, the composite z-score is 0.0867 in [1]; -0.102 in [6]; 0.468 in assay [7]; 0.558 with Torsin-1A (Homo sapiens) [8]; 0.281 with Torsin-1A (Homo sapiens) [9]; 2 in assay [10]. Moreover, the z-score in assay [2] is -5.11 (inactive); in assay [3], 0.403 (inactive); in assay [4] it was 1.17 (inactive); in [5], 0.117 (inactive).
Consider `C=CCN(Cc1ccccc1)C(=O)C(c1cccs1)N(C(=O)/C=C\C(=O)O)c1ccc(CCOCCO)cc1` (stereo not given), for which the composite z-score is -0.913 in [1]; -1.82 in [6]; -0.133 in [7]; -2.08 with Torsin-1A (Homo sapiens) [8]; -2.48 in the assay with Torsin-1A (Homo sapiens) [9]; -0.595 in assay [10]. Further, the z-score in [2] was -0.0564 (inactive); in assay [3] it was -1.75 (inactive); in [4] it was -0.0737 (inactive); in assay [5], -0.771 (inactive).
As for `COc1ccc([C@H]2C[C@H]3C(Br)=C[C@@]2(CO)C(=O)[C@]32CO2)cc1`, the composite z-score in assay [1] is 0.0718; in assay [6], -0.264; in assay [7], -0.0245; in the assay with Torsin-1A (Homo sapiens) [8], -0.361; in the assay with Torsin-1A (Homo sapiens) [9], -0.83; in assay [10] it was -0.134. For the same molecule, the z-score in assay [2] is 0.187 (inactive); in assay [3], -0.23 (inactive); in assay [4] it was 0.309 (inactive); in [5], 1.6 (inactive).
Take `CN1C(=O)C2C=CC(C(O)c3ccccc3)N(N3CCCCC3)C2C1=O` (stereo not given): the composite z-score was 0.691 in assay [1]; 0.479 in [6]; 0.0301 in [7]; 0.305 in the assay with Torsin-1A (Homo sapiens) [8]; 1.14 with Torsin-1A (Homo sapiens) [9]; -0.689 in assay [10]. Also, the z-score in [2] is 0.573 (inactive); in assay [3], -0.127 (inactive); in [4], 0.819 (inactive); in [5] it was 0.584 (inactive).
For the molecule `[N-]=[N+]=NCc1ccccc1[C@@H]1OC(c2ccc(OCCCO)cc2)=N[C@]1(CCS(=O)(=O)c1ccccc1)C(N)=O`, the composite z-score in assay [1] came out at 1.2; in [6], 0.982; in [7], 0.393; with Torsin-1A (Homo sapiens) [8] it was 1.41; with Torsin-1A (Homo sapiens) [9] it was 1.26; in assay [10], 0.99. Moreover, the z-score in assay [2] was -0.369 (inactive); in [3], 1.47 (inactive); in assay [4], -0.128 (inactive); in assay [5], -0.785 (inactive).
As for `C=CCN1C(=O)[C@]2(Cc3ccccc3)N=C(c3ccc(OCCCO)cc3)O[C@@H]2c2ccccc21`, the composite z-score in assay [1] came to 0.611; in assay [6] it was 0.752; in assay [7], 0.13; with Torsin-1A (Homo sapiens) [8], 0.443; in the assay with Torsin-1A (Homo sapiens) [9] it was 0.842; in assay [10], 1.79. Also, the z-score in assay [2] was -3.85 (inactive); in assay [3] it was 0.000807 (inactive); in [4], 2.97 (inactive); in [5] it was -1.79 (inactive).
